Rows were chosen to be rich in hits. Some 28% of all compounds tested hit in one or more screens of this group.
DAT uptake mod = changed hDAT dopamine uptake under cocaine IC80, either direction, primary screen, cocaine antagonist project, cell-based, LLC-PK1 hDAT, [14C]-dopamine uptake, MLSMR. LLC-PK1 hDAT cells, [14C]-dopamine uptake with cocaine IC80; actives deviate in either direction. B-score at 10 µM. AID 449768, 2010. hit rate 1.3% among 110,000;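 active = Z score or B-score, a plate-position-corrected score, falls beyond the plate's 99.7% confidence bounds, in either direction; inactive = both scores lie inside the 99.7% bounds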;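 also: scored against the spread of the other compound wells on the same plate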
CYP2C9 act = human CYP2C9 activators, primary screen, biochemical, luminescence; Cytochrome P450 2C9 (Homo sapiens), P11712; recombinant CYP2C9, luciferin-H conversion; stronger effect = higher value; factor 1 = untreated enzyme, 0 = blocked; activation factor at 5 µM; hit rate 1.4% among 96,000;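 active = activation factor of 2 or more for CYP2C9 at a 5 µM dose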;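 also: 0 = sulfaphenazole-blocked wells and 1 = vehicle-only wells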
D1 mod = D1 CRE-luciferase signal change, two-sided – cell-based, HEK293 D1, dopamine EC30, D1 allosteric modulator project, primary screen; B-score at 10 µM; AID 641, 2007; dopamine EC30 potentiation; actives deviate in either direction; hit rate 5.9% among 58,000; D(1A) dopamine receptor (Homo sapiens), P21728;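 active = luminescence count or its row- and column-corrected plate score outside the 99.7% band of the plate's sample wells, on either side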
CYP2C19 activ = human CYP2C19 activators, primary screen, biochemical, luminescence; Cytochrome P450 2C19 (Homo sapiens), P33261; recombinant CYP2C19, luciferin-H EGE luminescence; stronger effect = higher value; 0 = fully inhibited enzyme, 1 = untreated enzyme; activation factor at 5 µM; 96,000 tested, under 10 active;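 active = activation factor of at least 2 at 5 µM in the primary screen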;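 also: 0 = wells with 2.5 mM tranylcypromine and 1 = vehicle-only wells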
Target sequence (P33261 whole entry, looked up): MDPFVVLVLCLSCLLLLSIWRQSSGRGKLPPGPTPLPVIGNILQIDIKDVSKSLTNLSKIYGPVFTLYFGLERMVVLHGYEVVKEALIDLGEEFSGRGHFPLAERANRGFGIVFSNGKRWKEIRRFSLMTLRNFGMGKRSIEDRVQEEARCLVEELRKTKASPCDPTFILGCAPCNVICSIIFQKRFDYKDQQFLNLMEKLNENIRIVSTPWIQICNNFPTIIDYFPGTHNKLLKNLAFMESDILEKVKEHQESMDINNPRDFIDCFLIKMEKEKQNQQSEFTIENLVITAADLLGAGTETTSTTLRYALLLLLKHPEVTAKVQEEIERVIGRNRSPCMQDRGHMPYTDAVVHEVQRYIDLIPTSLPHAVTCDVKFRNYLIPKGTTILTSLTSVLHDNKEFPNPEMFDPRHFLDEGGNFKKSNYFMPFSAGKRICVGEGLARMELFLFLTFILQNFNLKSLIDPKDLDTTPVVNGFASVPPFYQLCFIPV
CYP2C9 inh = blockers of cytochrome P450 2C9 activity – biochemical, luminescence, ADME assay, primary screen; P11712; CYP2C9 Supersomes, luciferin-H conversion; inhibition, % at 5 µM; hit rate 20% among 96,000; AID 777, 2007;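 active = blocking of liver enzyme CYP2C9 beyond about 50% at 5 µM, limit read from the data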
CYP2C19 inhib = blockers of cytochrome P450 2C19 activity – biochemical, luminescence, ADME assay, primary screen; CYP2C19 Supersomes, luciferin-H EGE luminescence, 30 min; AID 778, 2007; hit rate 21% among 96,000; inhibition, % at 5 µM; P33261;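 active = CYP2C19 inhibition above a set limit at 5 µM in the primary screen, cut at about 50% in these data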;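 also: plate controls were negative control wells for no effect and 2.5 mM tranylcypromine positive control for full effect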
* = called active by the depositor; . = not tested or not shown; ! = a repeat was not active.

SMILES	DAT uptake mod	CYP2C9 act	D1 mod	CYP2C19 activ	CYP2C9 inh	CYP2C19 inhib
Cn1c(=O)c2c(SCc3ccccn3)nc(-c3ccccc3)nc2n(C)c1=O	.	.	0.174	.	.	.
COc1cccc(CNc2nc3nc(C)c(Cl)c(C)n3n2)c1	2.15	1	3.02	0.8	4.9	17.9
COC(=O)c1ccc(CSc2ccc3nnc(-c4cccc(F)c4)n3n2)o1	-0.0361	0.2	2.41	0.6	83.2*	37.2
Cc1ccc(N(CN2CCCC2=O)C(=O)c2ccc(OC(C)C)cc2)cc1	-0.174	0.9	-0.795	0.7	13.1	33.9
Cc1cccc(Oc2ccccc2NC(=O)c2cnccn2)c1	0.779	1.1	.	1.1	-9.7	-8.7
Cc1cc(C)n(-c2ccc(Cl)c(C(=O)Nc3ccc(-c4nnc5n4CCCCC5)cc3)n2)n1	-1.19	0.9	0.798	0.8	14.6	17.9
O=S(=O)(c1ccc(Br)s1)n1cccn1	-0.887	1.5	-0.0238	0.9	-51.8	7.4
COc1ccc(CNc2nc3nc(-c4ccccc4)cc(=O)n3[nH]2)cc1OC	-0.534	1	-0.326	1.1	-2.4	-10.4
Cc1ccc(NC(=O)CC(O)(C(F)(F)F)C(F)(F)F)c(Br)c1	-3*	0.1	0.0255	0.1	86.4*	86.6*
Cc1cc(CCN2CCC(=O)NC2=O)ccc1OC(C)C	-1.05	0.9	-0.122	0.5	7.4	51.2*
COC(=O)c1ccc(CSc2ncnc3c2nnn3-c2ccc(F)cc2)o1	-1.8	1	0.337	0.9	4.8	9.2
COC(=O)c1ccc(CSc2nc3c(c(=O)n2-c2ccccc2)SCC3)o1	-0.254	0.1	1.73	0.5	86.4*	48.1
O=c1[nH]c(CSc2nnc(NCCCN3CCOCC3)s2)nc2cc(Cl)ccc12	0.167	1	1.54	1.1	1.8	-7.1
COc1ccc(-n2nnc3c(SCC(=O)N4CCCc5ccccc54)ncnc32)cc1	.	.	-1.61	.	.	.
COc1ccc2nc(C)cc(SCC(=O)O)c2c1	2.27	0.6	-0.0266	0.5	38.4	50.3*!
Cc1cc(C)c2c(n1)nn1c(N3CCN(c4ccccc4)CC3)cc(C)nc21	0.266	0.8	-4.13*	0.8	20.2	19.4
Cc1noc(C)c1COC(=O)c1ccccc1Sc1ccccc1C#N	-0.159	0.3	0.0357	0.4	74.2*	59.1*
CCOC(=O)CSc1nnc([C@H](C)NC(=O)OC(C)(C)C)o1	0.0104	1.1	-0.182	0.9	-9.0	11.6
Cc1ccc(OCC(=O)NCC(=O)n2nc(C)cc2C)cc1	.	2.3*	.	0.5	-127.7	48.4
O=C(CSc1nc2c(sc3ccccc32)c(=O)n1CCO)NCc1ccco1	-0.0796	0.6	.	0.8	42.8	22.8
Cc1nc(COC(=O)c2ccc(CO)cc2)cs1	0.158	0.7	.	0.4	29.6	64.0*
Cc1ccc(S(=O)(=O)N2CCC(=O)N(CCO)CC2)cc1	-1.68	.	.	.	.	.
C=CCn1c(SCn2nnc3ccccc3c2=O)nnc1-c1ccc(F)cc1	-0.176	0.8	1.03	0	23.5	99.1*
C=CCOc1nc2c(c(=O)n(Cc3ccc(Cl)cc3)c(=O)n2C)n1C	-0.508	0.8	.	0.7	15.4	34.2
CNC(=O)C1CCCN1S(=O)(=O)c1ccc(OC)cc1 (stereo not given)	-1.01	1.3	0.0531	1	-25.4	2.8
CC(C)(C)C(=O)[C@@H]1[C@@H]2C(=O)N(C3CCCCC3)C(=O)[C@@H]2[C@H]2c3ccccc3C=CN12	.	0.2	.	0.3	82.0*	66.5*
O=C1C2CCCN2C(c2ccc(Cl)cc2)N1c1nccs1 (stereo not given)	0.359	.	0.257	.	.	.

Source: PubChem BioAssay
